Assays:
Assay in all cases: SPOT peptide array binding signal intensity (averaged, normalized) (arbitrary units (background-subtracted, floor 0; scale differs between SH3 domains)); higher = stronger binding of the SH3 domain to the peptide
[1] = target: CaNbp2
Outline: (§1)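 Spot intensities were captured after detection with anti-GST antibody, an HRP-linked anti-mouse secondary and luminol, and quantified with Genespotter. The probes were GST-fused SH3 domains from four yeast species, produced in E. coli BL21(DE3), purified on glutathione Sepharose and incubated at 10 μg/ml overnight at 4°C on cellulose-bound synthetic 15-mer peptides with cysteines replaced by serines. Binding signal is the normalized, background-subtracted spot intensity averaged over replicates, and its arbitrary units differ between domains.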

[2] = target: CaRvs167
Outline: as §1

[3] = target: CaRvs167-3
Outline: as §1

[4] = target: CaSho1
Outline: as §1

[5] = target: CaSla1-D1-D2
Outline: as §1

[6] = target: CaSla1-D3
Outline: as §1

[7] = target: ScAbp1
Outline: as §1

[8] = target: ScBbc1
Outline: as §1

[9] = target: ScBem1-D1
Outline: as §1

[10] = target: ScBzz1-D1
Outline: as §1

[11] = target: ScBzz1-D2
Outline: as §1

[12] = target: ScCyk3
Outline: as §1

[13] = target: ScFus1
Outline: as §1

[14] = target: ScHof1
Outline: as §1

[15] = target: ScHse1
Outline: as §1

[16] = target: ScLsb1
Outline: as §1

[17] = target: ScLsb2
Outline: as §1

[18] = target: ScLsb3
Outline: as §1

[19] = target: ScLsb4
Outline: as §1

[20] = target: ScMyo3
Outline: as §1

[21] = target: ScMyo5
Outline: as §1

[22] = target: ScNbp2
Outline: as §1

[23] = target: ScPex13
Outline: as §1

[24] = target: ScRvs167
Outline: as §1

[25] = target: ScSho1
Outline: as §1

[26] = target: ScSla1-D1-D2
Outline: as §1

[27] = target: ScSla1-D3
Outline: as §1

[28] = target: SpAbp1-D1
Outline: as §1

[29] = target: SpBbc1
Outline: as §1

[30] = target: SpBzz1-D1
Outline: as §1

[31] = target: SpBzz1-D2
Outline: as §1

[32] = target: SpCyk3
Outline: as §1

[33] = target: SpHof1
Outline: as §1

[34] = target: SpHof1-2
Outline: as §1

[35] = target: SpHof1-3
Outline: as §1

[36] = target: SpHse1
Outline: as §1

[37] = target: SpLsb1
Outline: as §1

[38] = target: SpLsb4
Outline: as §1

[39] = target: SpMyo1
Outline: as §1

[40] = target: SpNbp2
Outline: as §1

[41] = target: SpPex13
Outline: as §1

[42] = target: SpRvs167
Outline: as §1

[43] = target: SpSla1-D1-D2
Outline: as §1

[44] = target: SpSla1-D3
Outline: as §1

[45] = target: AgAbp1
Outline: as §1

[46] = target: AgBbc1
Outline: as §1

[47] = target: AgBem1-D1
Outline: as §1

[48] = target: AgBzz1-D1
Outline: as §1

[49] = target: AgBzz1-D2
Outline: as §1

[50] = target: AgCyk3
Outline: as §1

[51] = target: AgFus1
Outline: as §1

[52] = target: AgHof1
Outline: as §1

[53] = target: AgHse1
Outline: as §1

[54] = target: AgLsb1
Outline: as §1

[55] = target: AgLsb4
Outline: as §1

[56] = target: AgMyo5
Outline: as §1

[57] = target: AgNbp2
Outline: as §1

[58] = target: AgRvs167
Outline: as §1

[59] = target: AgSho1
Outline: as §1

[60] = target: AgSla1-D1-D2
Outline: as §1

[61] = target: AgSla1-D3
Outline: as §1

[62] = target: CaAbp1-D1
Outline: as §1

[63] = target: CaAbp1-D2
Outline: as §1

[64] = target: CaBbc1
Outline: as §1

[65] = target: CaBem1-D1
Outline: as §1

[66] = target: CaBzz1-D1
Outline: as §1

[67] = target: CaBzz1-D2
Outline: as §1

[68] = target: CaCyk3
Outline: as §1

[69] = target: CaFus1
Outline: as §1

[70] = target: CaHof1
Outline: as §1

[71] = target: CaHse1
Outline: as §1

[72] = target: CaLsb1
Outline: as §1

[73] = target: CaLsb4
Outline: as §1

[74] = target: CaMyo5
Outline: as §1

B1: unnamed (peptide)
chain: MAMRPIPPLPTESEY
[1]
  SPOT peptide array binding signal intensity: 628
[2]
  SPOT peptide array binding signal intensity: 528
[3]
  SPOT peptide array binding signal intensity: ≤ 0
[4]
  SPOT peptide array binding signal intensity: 596
[5]
  SPOT peptide array binding signal intensity: 128
[6]
  SPOT peptide array binding signal intensity: 110
[7]
  SPOT peptide array binding signal intensity: 4.5
[8]
  SPOT peptide array binding signal intensity: 2
[9]
  SPOT peptide array binding signal intensity: ≤ 0
[10]
  SPOT peptide array binding signal intensity: ≤ 0
[11]
  SPOT peptide array binding signal intensity: ≤ 0
[12]
  SPOT peptide array binding signal intensity: ≤ 0
[13]
  SPOT peptide array binding signal intensity: 106
[14]
  SPOT peptide array binding signal intensity: 304
[15]
  SPOT peptide array binding signal intensity: ≤ 0
[16]
  SPOT peptide array binding signal intensity: 106
[17]
  SPOT peptide array binding signal intensity: 19.5
[18]
  SPOT peptide array binding signal intensity: 4040
[19]
  SPOT peptide array binding signal intensity: 1070
[20]
  SPOT peptide array binding signal intensity: 21.5
[21]
  SPOT peptide array binding signal intensity: 3
[22]
  SPOT peptide array binding signal intensity: 172
[23]
  SPOT peptide array binding signal intensity: 1090
[24]
  SPOT peptide array binding signal intensity: 821
[25]
  SPOT peptide array binding signal intensity: 543
[26]
  SPOT peptide array binding signal intensity: 167
[27]
  SPOT peptide array binding signal intensity: 82.2
[28]
  SPOT peptide array binding signal intensity: 13
[29]
  SPOT peptide array binding signal intensity: 4.75
[30]
  SPOT peptide array binding signal intensity: 79.5
[31]
  SPOT peptide array binding signal intensity: 17
[32]
  SPOT peptide array binding signal intensity: 14
[33]
  SPOT peptide array binding signal intensity: 140
[34]
  SPOT peptide array binding signal intensity: 110
[35]
  SPOT peptide array binding signal intensity: 26.8
[36]
  SPOT peptide array binding signal intensity: 66
[37]
  SPOT peptide array binding signal intensity: 67.8
[38]
  SPOT peptide array binding signal intensity: 2610
[39]
  SPOT peptide array binding signal intensity: 309
[40]
  SPOT peptide array binding signal intensity: 42.5
[41]
  SPOT peptide array binding signal intensity: 72
[42]
  SPOT peptide array binding signal intensity: 1130
[43]
  SPOT peptide array binding signal intensity: 2
[44]
  SPOT peptide array binding signal intensity: 28

B2: unnamed (peptide)
chain: TSIEIPKRSPLRFTS
[45]
  SPOT peptide array binding signal intensity: 9
[46]
  SPOT peptide array binding signal intensity: 41.5
[47]
  SPOT peptide array binding signal intensity: 9
[48]
  SPOT peptide array binding signal intensity: 27
[49]
  SPOT peptide array binding signal intensity: 16
[50]
  SPOT peptide array binding signal intensity: 1.5
[51]
  SPOT peptide array binding signal intensity: ≤ 0
[52]
  SPOT peptide array binding signal intensity: 6.5
[53]
  SPOT peptide array binding signal intensity: ≤ 0
[54]
  SPOT peptide array binding signal intensity: ≤ 0
[55]
  SPOT peptide array binding signal intensity: 16.5
[56]
  SPOT peptide array binding signal intensity: 2
[57]
  SPOT peptide array binding signal intensity: 10.5
[58]
  SPOT peptide array binding signal intensity: 2.33
[59]
  SPOT peptide array binding signal intensity: ≤ 0
[60]
  SPOT peptide array binding signal intensity: ≤ 0
[61]
  SPOT peptide array binding signal intensity: ≤ 0
[62]
  SPOT peptide array binding signal intensity: 272
[63]
  SPOT peptide array binding signal intensity: 81
[64]
  SPOT peptide array binding signal intensity: 484
[65]
  SPOT peptide array binding signal intensity: 12
[66]
  SPOT peptide array binding signal intensity: 41
[67]
  SPOT peptide array binding signal intensity: 20
[68]
  SPOT peptide array binding signal intensity: 58.5
[69]
  SPOT peptide array binding signal intensity: 42
[70]
  SPOT peptide array binding signal intensity: ≤ 0
[71]
  SPOT peptide array binding signal intensity: ≤ 0
[72]
  SPOT peptide array binding signal intensity: ≤ 0
[73]
  SPOT peptide array binding signal intensity: 27
[74]
  SPOT peptide array binding signal intensity: 3
[1]
  SPOT peptide array binding signal intensity: 61
[2]
  SPOT peptide array binding signal intensity: 2
[3]
  SPOT peptide array binding signal intensity: ≤ 0
[4]
  SPOT peptide array binding signal intensity: 6
[5]
  SPOT peptide array binding signal intensity: 83
[6]
  SPOT peptide array binding signal intensity: ≤ 0
[7]
  SPOT peptide array binding signal intensity: 21
[8]
  SPOT peptide array binding signal intensity: 5
[9]
  SPOT peptide array binding signal intensity: ≤ 0
[10]
  SPOT peptide array binding signal intensity: 4.5
[11]
  SPOT peptide array binding signal intensity: 1
[12]
  SPOT peptide array binding signal intensity: 3
[13]
  SPOT peptide array binding signal intensity: ≤ 0
[14]
  SPOT peptide array binding signal intensity: 0.5
[15]
  SPOT peptide array binding signal intensity: 20.5
[16]
  SPOT peptide array binding signal intensity: ≤ 0
[17]
  SPOT peptide array binding signal intensity: ≤ 0
[18]
  SPOT peptide array binding signal intensity: 252
[19]
  SPOT peptide array binding signal intensity: ≤ 0
[20]
  SPOT peptide array binding signal intensity: 11.5
[21]
  SPOT peptide array binding signal intensity: 2
[22]
  SPOT peptide array binding signal intensity: 2
[23]
  SPOT peptide array binding signal intensity: 2
[24]
  SPOT peptide array binding signal intensity: 101
[25]
  SPOT peptide array binding signal intensity: 0.5
[26]
  SPOT peptide array binding signal intensity: ≤ 0
[27]
  SPOT peptide array binding signal intensity: 30.2
[28]
  SPOT peptide array binding signal intensity: 206
[29]
  SPOT peptide array binding signal intensity: ≤ 0
[30]
  SPOT peptide array binding signal intensity: 162
[31]
  SPOT peptide array binding signal intensity: ≤ 0
[32]
  SPOT peptide array binding signal intensity: 2
[33]
  SPOT peptide array binding signal intensity: 73
[34]
  SPOT peptide array binding signal intensity: 8.75
[35]
  SPOT peptide array binding signal intensity: 25.5
[36]
  SPOT peptide array binding signal intensity: 76.8
[37]
  SPOT peptide array binding signal intensity: ≤ 0
[38]
  SPOT peptide array binding signal intensity: 376
[39]
  SPOT peptide array binding signal intensity: 12.5
[40]
  SPOT peptide array binding signal intensity: ≤ 0
[41]
  SPOT peptide array binding signal intensity: ≤ 0
[42]
  SPOT peptide array binding signal intensity: 94
[43]
  SPOT peptide array binding signal intensity: 1
[44]
  SPOT peptide array binding signal intensity: ≤ 0
